# Measured values as given in the supplement of paper PMC11624193, “Coupling cellular drug-target engagement to downstream pharmacology with CeTEAM” (Nature Communications, 2024).
# “And” between values parts separate entries of the source, which are not always exact repeats. Identical values can stand only once. Counter-ions that a name gives are not always drawn. Unmarked numbers belong to inactive results.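 Rule for the calls: active = log2 fold change beyond 2 SD from the library mean after excluding viability outliers; inactive = within 2 SD.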
# Target: PARP1 L713F-nLuc biosensor (HCT116) (UniProt P09874)
# Test: PARP1 L713F-nLuc/akaLuc ratio relative to DMSO control (biosensor stabilization) (fold change); higher = more PARP1 biosensor stabilization (target engagement / stabilizer), active = hit call of the paper
# Conditions: 24 h
# [1] = stock concentration (mM; final µM = stock mM x 1): 10
# [2] = stock concentration (mM; final µM = stock mM x 1): 2
# PARP1 L713F-nLuc biosensor (HCT116), sequence (P09874 whole entry L713F, looked up): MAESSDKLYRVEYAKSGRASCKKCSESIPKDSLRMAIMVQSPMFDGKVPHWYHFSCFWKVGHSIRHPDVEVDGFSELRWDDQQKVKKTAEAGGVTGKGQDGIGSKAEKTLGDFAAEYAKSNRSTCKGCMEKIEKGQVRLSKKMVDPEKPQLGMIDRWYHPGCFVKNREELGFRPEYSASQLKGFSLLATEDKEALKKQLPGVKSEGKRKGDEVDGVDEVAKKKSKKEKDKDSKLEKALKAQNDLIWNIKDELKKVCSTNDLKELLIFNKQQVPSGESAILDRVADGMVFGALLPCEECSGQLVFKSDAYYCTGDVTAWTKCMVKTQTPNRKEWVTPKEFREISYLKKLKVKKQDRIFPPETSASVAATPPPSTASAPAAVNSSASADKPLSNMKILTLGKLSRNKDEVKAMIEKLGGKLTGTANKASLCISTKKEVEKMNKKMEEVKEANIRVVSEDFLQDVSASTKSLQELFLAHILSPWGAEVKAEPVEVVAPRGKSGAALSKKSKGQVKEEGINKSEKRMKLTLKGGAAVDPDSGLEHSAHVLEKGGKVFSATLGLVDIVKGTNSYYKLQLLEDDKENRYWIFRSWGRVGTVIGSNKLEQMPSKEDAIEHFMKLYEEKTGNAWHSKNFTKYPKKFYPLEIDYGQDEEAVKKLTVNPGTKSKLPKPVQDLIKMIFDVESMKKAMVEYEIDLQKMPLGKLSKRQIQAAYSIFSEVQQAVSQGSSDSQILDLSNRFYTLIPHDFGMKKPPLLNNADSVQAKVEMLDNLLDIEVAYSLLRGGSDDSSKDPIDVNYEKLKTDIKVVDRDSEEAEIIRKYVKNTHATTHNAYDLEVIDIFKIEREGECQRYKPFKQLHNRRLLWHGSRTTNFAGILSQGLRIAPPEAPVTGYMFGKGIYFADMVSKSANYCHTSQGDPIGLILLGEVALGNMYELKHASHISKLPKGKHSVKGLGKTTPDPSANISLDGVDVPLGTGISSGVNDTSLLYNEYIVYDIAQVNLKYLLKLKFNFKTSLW
smiles,measurement,setting,value
Oc1cc(O)c2c(c1)OC1(c3ccc(O)c(O)c3)Oc3cc(O)c4c(c3C2C1O)OC(c1ccc(O)c(O)c1)C(O)C4 (stereo not drawn) [Procyanidin A1],PARP1 L713F-nLuc/akaLuc ratio,[1],1.43
COc1ccc2[nH]cc(/C=C3\C(=O)Nc4ccc(NC(=O)CCN5CCCCC5)cc43)c2c1,PARP1 L713F-nLuc/akaLuc ratio,[1],0.931
CCCCC(=O)OCC(=O)[C@]1(O)Cc2c(O)c3c(c(O)c2[C@@H](O[C@H]2C[C@H](NC(=O)C(F)(F)F)[C@H](O)[C@H](C)O2)C1)C(=O)c1c(OC)cccc1C3=O [Valrubicin],PARP1 L713F-nLuc/akaLuc ratio,[1],1.13
COc1cc2c(N3CCN(C(=O)Nc4ccc(OC(C)C)cc4)CC3)ncnc2cc1OCCCN1CCCCC1 [Tandutinib (MLN518)],PARP1 L713F-nLuc/akaLuc ratio,[2],1.73
COc1cc(-c2cn(C)c(=O)c3cnccc23)cc(OC)c1CN1CCN(CCCCCOc2cc(-c3scnc3C)ccc2CNC(=O)[C@@H]2C[C@@H](O)CN2C(=O)[C@@H](NC(=O)C2(F)CC2)C(C)(C)C)CC1,PARP1 L713F-nLuc/akaLuc ratio,[1],0.634
C[C@@H]1O[C@@H](O[C@H]2[C@H](OC(=O)[C@]34CCC(C)(C)C[C@H]3C3=CC[C@@H]5[C@@]6(C)C[C@H](O)[C@H](O[C@@H]7O[C@H](CO)[C@@H](O)[C@H](O)[C@H]7O)C(CO)(CO)[C@@H]6CC[C@@]5(C)[C@]3(C)C[C@H]4O)OC[C@H](O)[C@@H]2O)[C@H](O)[C@H](O)[C@H]1O[C@@H]1OC[C@@H](O)[C@H](O[C@@H]2OC[C@](O)(CO)[C@H]2O)[C@H]1O [Platycodin D],PARP1 L713F-nLuc/akaLuc ratio,[1],0.771
CC(=O)N1CCN([C@H]2CCC[C@@H](NC(=O)c3cc4c(F)ccc(C)c4[nH]3)C2)CC1,PARP1 L713F-nLuc/akaLuc ratio,[1],1.5
Nc1nc(Cl)nc2c1ncn2[C@@H]1O[C@H](CO)[C@@H](O)[C@@H]1F [Clofarabine],PARP1 L713F-nLuc/akaLuc ratio,[1],0.577
CNC[C@@H](O)COc1ccc(Cl)c(-c2nc(-c3c(C)noc3C)c(C)c(N3CC4(CCN(C(=O)OC)CC4)C3)n2)c1,PARP1 L713F-nLuc/akaLuc ratio,[1],0.955
COc1ccc(C2(CNC(=O)c3ccc(NC(=O)c4ccco4)cc3)CCOCC2)cc1,PARP1 L713F-nLuc/akaLuc ratio,[1],1.23
N#C/C(=C\c1ccc(O)c(O)c1)C(=O)NCc1ccccc1,PARP1 L713F-nLuc/akaLuc ratio,[1],1.13 and 0.936
O=C(NCc1ccncc1)C12CC3CC(C1)CC(c1ccc(Cl)cc1)(C3)C2,PARP1 L713F-nLuc/akaLuc ratio,[1],0.757
COc1cc2c(cc1OC)-c1c(C)c3ccc(OC)c(OC)c3c[n+]1CC2 [Dehydrocorydaline],PARP1 L713F-nLuc/akaLuc ratio,[1],0.741
Nc1c(S(=O)(=O)c2ccccc2)c2nc3ccccc3nc2n1-c1ccc(F)cc1,PARP1 L713F-nLuc/akaLuc ratio,[1],1.04
CCOC(=O)NCCCC(=O)NCCc1ccccc1 [Santacruzamate A],PARP1 L713F-nLuc/akaLuc ratio,[1],0.97
CS(=O)(=O)CCNCc1ccc(-c2ccc3ncnc(Nc4ccc(OCc5cccc(F)c5)c(Cl)c4)c3c2)o1 [Lapatinib],PARP1 L713F-nLuc/akaLuc ratio,[1],0.617
Cc1nc(C(=O)NCC(=O)O)c(O)c2ccc(Oc3ccccc3)cc12 [Roxadustat (FG-4592)],PARP1 L713F-nLuc/akaLuc ratio,[1],1.63
CCc1c(N(CC)C2CCOCC2)cc2oc(C3CCN(C(C)C)CC3)cc2c1C(=O)NCc1c(C)cc(C)[nH]c1=O,PARP1 L713F-nLuc/akaLuc ratio,[2],0.847
NC(=O)c1ccccc1 [Benzamide],PARP1 L713F-nLuc/akaLuc ratio,[1],1.08
"O=c1ccoc2cc(O)cc(O)c12 [5,7-Dihydroxychromone]",PARP1 L713F-nLuc/akaLuc ratio,[1],1.02
COc1cc2ncnc(Oc3cccc(NC(=O)Nc4cc(C(C)(C)C(F)(F)F)on4)c3)c2cc1OC,PARP1 L713F-nLuc/akaLuc ratio,[1],1.02
O=C(O)CC1CC(c2ccccc2)=NO1 (stereo not drawn),PARP1 L713F-nLuc/akaLuc ratio,[1],1.72
Cc1nc(C(=O)NCC(=O)O)c(O)c2ccc(Oc3ccccc3)cc12 [Roxadustat],PARP1 L713F-nLuc/akaLuc ratio,[1],1.02
CN1CCN(c2ccc(C(=O)Nc3ccc([C@@H]4C[C@H]4N)cc3)cc2)CC1,PARP1 L713F-nLuc/akaLuc ratio,[1],0.684
COc1cc(C=CC(=O)O)cc(OC)c1O (stereo in doubt) [Sinapinic acid],PARP1 L713F-nLuc/akaLuc ratio,[1],0.83
CC1=C2C(=O)O[C@@H](c3ccoc3)[C@]2(C)CCC1 [Fraxinellone],PARP1 L713F-nLuc/akaLuc ratio,[1],0.831
O=C(Nc1ccc(-c2ccnc(Nc3ccc(N4CCOCC4)cc3)n2)cc1)C1CCCN1 (stereo not drawn),PARP1 L713F-nLuc/akaLuc ratio,[1],0.659
O=C(O)c1ccc2c(c1)nc(NC(=O)c1ccccc1)n2CCCc1ccccc1,PARP1 L713F-nLuc/akaLuc ratio,[1],1.26
N#Cc1ccc2ncnc(NCCc3ccccc3)c2c1 [Senexin A],PARP1 L713F-nLuc/akaLuc ratio,[1],1.24
O=c1ncccn1[C@@H]1O[C@H](CO)[C@@H](O)[C@H]1O [Zebularine],PARP1 L713F-nLuc/akaLuc ratio,[1],0.711
CC(=O)O[C@@]12CO[C@@H]1C[C@H](O)[C@@]1(C)C(=O)[C@H](O)C3=C(C)[C@@H](OC(=O)[C@H](O)[C@@H](NC(=O)OC(C)(C)C)c4ccccc4)C[C@@](O)([C@@H](OC(=O)c4ccccc4)[C@H]21)C3(C)C [Docetaxel],PARP1 L713F-nLuc/akaLuc ratio,[1],1.44
C[C@H](Nc1cc(-c2cnn(C)c2)cc(Nc2cnccn2)n1)c1ccc(F)cc1 [Ilginatinib],PARP1 L713F-nLuc/akaLuc ratio,[1],0.485
Cc1cc(C)nc(SCC(=O)Nc2ncc(Cc3cccc(OCc4cn(Cc5ccccc5)nn4)c3)s2)n1,PARP1 L713F-nLuc/akaLuc ratio,[1],0.615
COc1nc(N)nc2c1ncn2[C@@H]1O[C@H](CO)[C@@H](O)[C@@H]1O [Nelarabine],PARP1 L713F-nLuc/akaLuc ratio,[1],1.15
Cc1cnc(NC(=O)Nc2cc(Br)c(C)cc2OC[C@@H]2CNCCO2)cn1,PARP1 L713F-nLuc/akaLuc ratio,[1],0.787
C[C@@H]1CC[C@@]2(OC1)O[C@H]1C[C@H]3[C@@H]4CC=C5C[C@@H](O[C@@H]6O[C@H](CO)[C@@H](O[C@@H]7O[C@@H](C)[C@H](O[C@@H]8O[C@@H](C)[C@H](O)[C@@H](O)[C@H]8O)[C@@H](O)[C@H]7O)[C@H](O)[C@H]6O[C@@H]6O[C@@H](C)[C@H](O)[C@@H](O)[C@H]6O)CC[C@]5(C)[C@H]4CC[C@]3(C)[C@@]1(O)[C@@H]2C [Paris saponin VII],PARP1 L713F-nLuc/akaLuc ratio,[1],1.01
Cc1nc(-c2cccnc2)sc1C(=O)Nc1ccccc1-c1cn2c(CN3CCOCC3)csc2n1,PARP1 L713F-nLuc/akaLuc ratio,[1],0.883
O=C(O)CCNc1cc(N2CCc3ccccc3CC2)nc(-c2ccccn2)n1,PARP1 L713F-nLuc/akaLuc ratio,[1],0.92
Nc1ccc(S(=O)(=O)NCCc2ccccc2)cc1,PARP1 L713F-nLuc/akaLuc ratio,[1],0.888
NC(=O)[C@H]1CCCc2c1[nH]c1ccc(Cl)cc21 [(S)-Selisistat],PARP1 L713F-nLuc/akaLuc ratio,[1],0.706
Cc1cnc(Nc2ccc(OCCN3CCCC3)cc2)nc1Nc1cccc(S(=O)(=O)NC(C)(C)C)c1,PARP1 L713F-nLuc/akaLuc ratio,[1],0.333 (active)
COc1ccc(C(=O)C2CCN(CC(=O)N(Cc3nc4c(c(=O)[nH]3)COCC4)CC3CC3)CC2)cc1,PARP1 L713F-nLuc/akaLuc ratio,[1],1.01
COc1cc2ncnc(Nc3ccc(O)c(Br)c3)c2cc1OC,PARP1 L713F-nLuc/akaLuc ratio,[1],0.973
C[C@]1(O)C[C@@H](c2nc(-c3ccc4ccc(-c5ccccc5)nc4c3)c3c(N)nccn32)C1 [Linsitinib (OSI-906)],PARP1 L713F-nLuc/akaLuc ratio,[1],0.715
O=C(O)CCCCC(CCSCc1ccccc1)SCc1ccccc1 (stereo not drawn),PARP1 L713F-nLuc/akaLuc ratio,[1],1.06
O=c1c(O)c(-c2ccc(O)c(O)c2)oc2cc(O)c(O)c(O)c12 [Quercetagetin],PARP1 L713F-nLuc/akaLuc ratio,[1],0.792
Cn1cnc2c(F)c(Nc3ccc(Br)cc3Cl)c(C(=O)NOCCO)cc21 [Selumetinib (AZD6244)],PARP1 L713F-nLuc/akaLuc ratio,[1],0.465
CCCc1cc(C)[nH]c(=O)c1CNC(=O)c1cc(-c2ccnc(N3CCN(C)CC3)c2)cc2c1cnn2C(C)C,PARP1 L713F-nLuc/akaLuc ratio,[1],2.54
CCc1cncnc1N1CCN(Cc2nc3ccc(C(F)(F)F)cc3[nH]2)CC1,PARP1 L713F-nLuc/akaLuc ratio,[1],0.681
O=C(/C=C/N1C[C@H]2C[C@@H]1CN2c1ccccn1)c1ccccc1O,PARP1 L713F-nLuc/akaLuc ratio,[1],1.3
Cc1ncc(Cl)cc1NCc1ccc(C(=O)N[C@@H](CC2CCCC2)C(=O)NC2CC2)s1,PARP1 L713F-nLuc/akaLuc ratio,[1],0.585
O=c1ccc2ccc(O)c(O)c2o1 [Daphnetin],PARP1 L713F-nLuc/akaLuc ratio,[1],1.38
CO[C@@]12[C@H](COC(N)=O)C3=C(C(=O)C(C)=C(N)C3=O)N1C[C@@H]1N[C@@H]12 [Mitomycin C],PARP1 L713F-nLuc/akaLuc ratio,[1],1.07
CCS(=O)(=O)N1CC(CC#N)(n2cc(-c3ncnc4[nH]ccc34)cn2)C1 [Baricitinib (phosphate)],PARP1 L713F-nLuc/akaLuc ratio,[1],1.19
FC(F)c1nc2ccccc2n1-c1nc(N2CCOCC2)nc(N2CCOCC2)n1,PARP1 L713F-nLuc/akaLuc ratio,[1],0.962
O=C(Nc1nc2cccc(-c3ccc(CN4CCS(=O)(=O)CC4)cc3)n2n1)C1CC1 [Filgotinib],PARP1 L713F-nLuc/akaLuc ratio,[1],0.941
CC[C@]1(O)C[C@@H]2CN(CCc3c([nH]c4ccccc34)[C@@](C(=O)OC)(c3cc4c(cc3OC)N(C)[C@H]3[C@@](O)(C(=O)OC)[C@H](OC(C)=O)[C@]5(CC)C=CCN6CC[C@]43[C@@H]65)C2)C1 [Vinblastine sulfate],PARP1 L713F-nLuc/akaLuc ratio,[1],1.03
CCn1cc(C(=O)O)c(=O)c2cc(F)c(N3CCNCC3)nc21 [Enoxacin (hydrate)],PARP1 L713F-nLuc/akaLuc ratio,stock concentration (mM; final µM = stock mM x 1): 9,0.596
